Source: PubChem (Sanford-Burnham Center for Chemical Genomics)
Peg3 promoter: reduces Peg3 promoter-driven luciferase expression in HeLa; AID 588405; inhibition, % at 20 µM; actives 1.7% (n = 360,000); HeLa PEG-Prom luciferase reporter, luminescence, overnight;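 active = inhibition of at least 50% at 20 µM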
HIF-2a inh: blocks HIF-2a reporter activity; inhibition, % at 18.8 µM; 786-0 RCC cells HIF-2a reporter, luciferase luminescence, overnight; actives 0.72% (n = 360,000);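 active = inhibition of the luminescence signal of 40% or more relative to plate controls, in a single-dose primary screen at 18.75 µM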
KKLEB cytotox: counter-screen for CF NF-kB inhibitors: cytotoxicity | actives 0.36% (n = 360,000) | AID 602141 | activity change (cytotoxicity), % at 5 µM | KKLEB CF airway cells viability, ATPlite luminescence, overnight; hits give low values; cells stimulated with P. aeruginosa culture filtrate;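 active = corrected activity change at or below -50% at 5 µM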
TWEAK Fn14 block: inhibitors of TWEAK-Fn14 interaction signaling; inhibition, % at 10 µM; AID 1159606; TWEAK-stimulated Fn14 reporter cells, luciferase luminescence, 8 h; actives 2% (n = 360,000); in the data active = inhibition above about 50%
CF NFkB block: inhibitors of cystic fibrosis induced NF-kB; KKLEB NF-kB-GFP reporter, PAF-induced, GFP fluorescence overnight; inhibition, % at 5 µM; actives 0.86% (n = 360,000);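 active = at least 50% inhibition at 5 µM, scaled per plate between neutral and stimulator controls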;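 note: PAF is a Pseudomonas aeruginosa culture filtrate used as stimulus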
TROY signal inh: blocks TROY-dependent signaling in reporter cells. Q293 LMP1-TROYcd NF-kB luciferase reporter, 4 h. inhibition, % at 10 µM. actives 0.98% (n = 360,000);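 active = compounds whose plate-normalised and pattern-corrected inhibition of the luciferase reporter signal at the single screening dose is 50% or more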
A number is an active result; – = inactive; · = no result given. Sampled rows, rich in hits. Any-hit rate of the full collection: about 4%.

SMILES | Peg3 promoter | HIF-2a inh | KKLEB cytotox | TWEAK Fn14 block | CF NFkB block | TROY signal inh
CCc1cccc(CC)c1-n1c(SCC(=O)N2CCc3ccccc32)nc(O)cc1=O | – | – | – | – | – | –
COc1ccc(Cl)cc1N1C(=O)CC(N2CCN(S(=O)(=O)c3ccccc3F)CC2)C1=O (stereo not given) | – | – | – | – | – | –
COc1ccc(-c2c(-c3cc(OC)cc(OC)c3)n(C)c3ccc(-c4ccc5[nH]ccc5c4)cc23)cc1 | – | – | – | – | – | –
Cc1ccc(COc2ccc(-c3nnco3)cc2)cc1 | – | – | – | – | – | –
O=C(COc1ccc(/C=C\[N+](=O)[O-])cc1)N1CCOCC1 | – | – | – | – | – | –
O=c1c2c(nc3cc(-c4ccc(F)cc4)[nH]n13)CCCC2 | – | – | – | 79.7 | – | 55.8
CC1(C)CC(NC(=O)COc2ccccc2Cl)CC(C)(C)N1 | – | – | – | 78 | – | 75
CN(C)c1ccc(/C=C/c2nc3ccccc3c(=O)[nH]2)cc1 | – | – | -77 | 88 | – | 70
COc1ccccc1-c1csc(NC(=O)c2ccc(N3C(=O)CCC3=O)cc2)n1 | – | – | – | 50.8 | – | –
OC1(c2cccc(C(F)(F)F)c2)CCN(c2ccc(-c3ccccc3)nn2)CC1 | – | – | – | – | – | –
Oc1ccc(C=Nc2ccc(N3CCOCC3)cc2)c(O)c1 | – | – | – | – | – | –
Cc1cc2nc3ccc(=[N+](C)C)cc-3sc2cc1N | – | – | – | – | 52 | –
Cc1cc(C(=O)CSc2ccc(Cl)cc2)cc(C)c1OC(=S)N(C)C | – | – | – | – | – | 79.9
CN(C)C(CNC(C(=O)Nc1ccc(F)cc1)c1ccccc1)c1ccccc1 (stereo not given) | – | – | – | – | – | –
CN(C)S(=O)(=O)N1CCC(Oc2cccc(C(=O)NCCC3=CCCCC3)c2)CC1 | – | – | – | 50.4 | – | –
COCCn1c(=S)[nH]c2cc(C(=O)NCCc3ccccc3)ccc2c1=O | – | – | – | – | – | –
O=C(O)c1cnc(-c2ccccc2)nc1Sc1ccc(Cl)cc1Cl | – | – | – | – | – | 61
O=C(Nc1ccc2c(c1)OCCO2)C(c1ccnc2ccccc12)N1CCN(c2ccc(C(F)(F)F)cn2)CC1 (stereo not given) | – | – | – | 88.6 | – | 69.2
COc1ccc(S(=O)(=O)Nc2ccccc2C(F)(F)F)cc1 | – | – | – | – | – | –
O=C(O)c1ccccc1C(=O)Nc1ccc(Oc2ccccc2)cc1 | – | – | – | 58 | – | –
COc1ccc(NC(=O)C2c3ccccc3OCC(=O)N2C2CC2)cc1 (stereo not given) | · | – | · | – | · | –
COC(=O)[C@]12CCCCC=C1N(CCc1ccc(OC)c(OC)c1)C(=O)[C@H](CC(=O)NCCCCc1ccccc1)C2 | · | – | · | · | · | ·
O=C(Nc1ccc(Cl)c(Cl)c1)Nc1nnc(CSc2ccccc2)s1 | – | – | -56 | – | 73 | –
CCOC(=O)c1ccc(NC(=O)CSc2nc(C)cc(=O)[nH]2)cc1 | – | – | – | – | – | –
COCCN1C[C@@H](CO)O[C@@H](n2cnc3c(NCC(C)C)ncnc32)C1 | – | – | – | – | – | –
SMILES | Peg3 promoter | HIF-2a inh | KKLEB cytotox | TWEAK Fn14 block | CF NFkB block | TROY signal inh
CCOc1ccc2nc3cc(N=Nc4ccc(N)nc4N)ccc3c(N)c2c1 | 74.0 | – | – | – | – | –
COc1ccc2c(CC(=O)Nc3ncc(C)s3)coc2c1 | 65 | – | – | – | – | –
O=C(NCc1cccnc1)C(=O)NCC1OCCCN1S(=O)(=O)c1cc(F)ccc1F (stereo not given) | – | – | – | – | – | –
CN(C)CCNC(=O)/C(=C/c1ccc(-c2ccc(Cl)cc2Cl)o1)NC(=O)c1ccccc1 | 111 | – | – | – | – | –
C=CCOc1ccc(C[C@H](N)C(=O)NC[C@H]2O[C@@H](n3cc(C)c(=O)[nH]c3=O)C[C@@H]2O)cc1 | – | – | – | – | – | –
Cc1ccc2[nH]c3c(N4CCN(Cc5ccccc5)CC4)ncnc3c2c1 | – | – | – | 103 | – | 55
CN(CC(=O)Nc1ccccc1C(F)(F)F)C(=O)CSc1nnc(-c2ccncc2)n1C | – | – | – | – | – | –
CCC(C)n1c(NC(=O)c2ccccc2)c(C#N)c2nc3ccccc3nc21 (stereo not given) | – | – | – | – | – | 58
CCOC(=O)C1=C(C)N=c2s/c(=C\c3ccc(O)c([N+](=O)[O-])c3)c(=O)n2C1c1ccccc1OC (stereo not given) | 53 | – | – | – | – | –
O=C1CCCC2=C1C1(CCCCC1)N=C(Nc1nc3ccccc3o1)N2 | – | – | – | 74.6 | – | –
COc1ccc2c(c1OC)CN(C)CCc1cc3c(cc1C(O)C2)OCO3 (stereo not given) | – | – | – | – | – | –
O=C(Nc1ccc(S(=O)(=O)Nc2nccs2)cc1)c1c(F)c(F)c(F)c(F)c1F | – | – | – | – | – | –
COc1cc(C(=O)NC2CCN(CC(=O)Nc3cccc(C)c3C)CC2)cc(OC)c1OC | – | – | – | – | – | –
COc1ccccc1N1CCNC(C)C1=O (stereo not given) | – | – | – | – | – | –
CC(=O)OC1COC(N2CCc3ccccc32)C(OC(C)=O)C1OC(C)=O (stereo not given) | – | – | – | 61 | – | –
CN(C)S(=O)(=O)c1cc(NC(=O)CSc2nn(-c3ccc(Cl)cc3)c(=S)s2)ccc1Cl | – | – | – | 83 | – | –
Cc1ccc(NC(=O)c2ccc3c(c2)OCCO3)cc1 | – | – | – | 68 | – | –
O=C(N/N=C/c1cc(Cl)ccc1O)C(=O)Nc1ccccc1OC(F)(F)C(F)F | 60 | – | – | – | – | –
